Compounds with a hit are over-represented: about 3.7% of the library has one in this group of screens.
Bead autofluor = counter-screen for toxin protease inhibitors: compound fluorescence; compound autofluorescence counterscreen, microsphere flow cytometry; stronger effect = higher value; fluorescence intensity (test concentration not listed); hit rate 3.1% among 360,000; AID 624483; in the data active = fluorescence intensity above about 16000; inconclusive = no clear call, values can overlap the other calls
Anthrax LF inh2 = inhibitors of Bacillus anthracis lethal factor protease; multiplex microsphere protease cleavage assay, LF; hit rate 0.12% among 360,000; P15917; inhibition, % at 10 µM
BoNT F protease = blocks Botulinum neurotoxin F light chain protease. Multiplex microsphere protease cleavage assay, flow cytometry. inhibition, % at 10 µM. hit rate 0.22% among 360,000. AID 588497; in the data active = inhibition above about 35%, passing the limit was not always enough; inconclusive = no clear call, values can overlap the other calls
MazF activator = MazEF (E. coli) toxin RNase activation; P0AE70; FAM/BHQ RNA-DNA oligo cleavage fluorescence, 5 h; activation, % at 20 µM; hit rate 0.32% among 350,000; AID 504720; in the data active = activation above about 50%
Target sequence (P0AE70 whole entry, looked up): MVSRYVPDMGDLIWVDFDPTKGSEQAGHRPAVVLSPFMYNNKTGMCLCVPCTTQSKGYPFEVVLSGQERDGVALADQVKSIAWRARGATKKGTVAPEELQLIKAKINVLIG
BoNT A protease = blocks Botulinum neurotoxin A light chain protease; hit rate 0.17% among 360,000; multiplex microsphere protease substrate cleavage, flow cytometry; inhibition, % at 10 µM; AID 588499
Numbers stand for hits; . = inactive; ? = inconclusive; / = not tested or not shown; + = active, no number. Rule as the data show it, unless noted: active = inhibition above about 30%; inconclusive = no clear call, values can overlap the other calls; inactive = below that.

SMILES	Bead autofluor	Anthrax LF inh2	BoNT F protease	MazF activator	BoNT A protease
CCc1nc2oc3cc(OC)ccc3c(=O)c2c(=O)n1Cc1ccccc1	24709	.	.	.	?
CCOC(=O)C1(CC)Oc2ccccc2C(c2ccc(OC)cc2)=C1C(=O)OC (centres undefined)	.	.	.	.	.
CCc1cccc(OCC2Cn3c(nc4c3c(=O)[nH]c(=O)n4C)O2)c1 (centres undefined)	.	.	.	.	.
CNc1sc(C(=O)c2ccc(F)cc2)c(N)c1-c1nc2ccccc2s1	18218	.	.	.	.
CCOc1ccccc1NC(=O)C1C2C=CC(C2)C1C(=O)O (centres undefined)	25672	.	.	.	.
COc1ccc(N(CC(=O)NCc2ccc(F)cc2)S(=O)(=O)c2c(C)noc2C)cc1	.	.	.	.	.
CCOC(=O)CCc1c(C)c2ccc(OC(C)C(=O)OCC)c(C)c2oc1=O (centres undefined)	20895	.	.	.	.
CC1([N+](=O)[O-])COP(=O)(Nc2cccc(Br)c2)OC1 (centres undefined)	16672	.	.	.	.
Cc1ccc(-c2cc(-c3ccccc3)nc(N)c2C#N)o1	.	.	.	83	.
Nc1c(S(=O)(=O)c2cccs2)c2nc3ccccc3nc2n1Cc1ccccc1	16336	.	.	.	.
C/C=C/c1ccc(OCCCCN2C(=O)NC(C)(C)C2=O)c(OC)c1	.	.	.	.	.
O=C(OCCN1C(=O)c2ccccc2C1=O)C1CCN(S(=O)(=O)c2cccs2)CC1	22995	.	.	.	?
CC(=O)Oc1c(Cl)c(N2CCOCC2)c(OC(C)=O)c2ccccc12	17480	.	.	.	.
CCc1ccc(NC(=O)c2noc3c2CCCCC3)cc1	.	.	.	.	.
Oc1ccccc1C=NN=Cc1c(O)ccc2ccccc12	.	.	.	+	.
CC(C)C[C@H]1CNC(=O)C(=O)N1CC1CCN(CCc2ccc(-c3ccccc3)cc2)CC1	.	.	.	.	.
COc1cc(C(=O)NCCC(=O)NCCCN2CCCCC2C)cc(OC)c1OC (centres undefined)	24313	.	.	.	.
CCCCNC(=O)C(NC(=O)c1cccnc1)C(=O)c1ccccc1 (centres undefined)	.	.	.	/	.
Cn1c(=O)c2c(ncn2CC(=O)OCC(=O)NCCc2ccccc2)n(C)c1=O	.	.	.	.	.
O=c1oc(C2(O)CCCCC2)cc2ccc(-c3ccc4[nH]ccc4c3)cc12	.	.	.	.	.
O=C(Nc1cccc(C(=O)O)c1)/C(=C/c1ccc([N+](=O)[O-])cc1)NC(=O)c1ccccc1	.	.	.	.	.
Cc1ccc(OCC(=O)NC2CCS(=O)(=O)C2)cc1 (centres undefined)	.	.	.	.	.
CCn1cc(C(=O)Nc2ccccc2C(=O)OC)cn1	.	.	?	.	.
CC(=Nc1ccc2c(c1)CCC2)c1c(O)n(C2CCCCC2)c(=O)[nH]c1=O	.	.	.	.	.
CCOc1cc([C@@H]2C[C@H]3CN(c4ccccc4)C(=O)[C@]34CCCN24)ccc1OC	22393	.	.	.	.
SMILES	Bead autofluor	Anthrax LF inh2	BoNT F protease	MazF activator	BoNT A protease
CCc1c(C2(O)CCCCC2)[nH]c2ccc(C(F)(F)F)cc12	.	.	.	.	.
CCCCC[C@@H](C)N1C[C@@H](COCc2ccccc2)Oc2cc(N3CC[C@@H](N(C)C)C3)ccc2S1(=O)=O	.	.	.	/	.
COc1ccc(CCNC(=O)C2CCCN(Cc3nc(-c4ccccc4C)oc3C)C2)cc1OC (centres undefined)	21174	.	.	.	?
O=c1[nH]cc(C=NNc2ccccc2)c(=O)[nH]1	.	.	.	/	.
COC(=O)C1=C(C)NC(C)=C(C(=O)OC)C1c1ccc(NC(C)=O)cc1	.	.	.	.	.
COc1ccc(-c2c(C#N)c(N)nc3c2CCCC3)cc1OC	16197	.	.	.	.
COCC(=O)NCc1ccc2c(c1)OCO2	22350	.	.	.	.
CCSc1nnc(-c2cc(Br)ccc2N)c(=O)[nH]1	.	.	.	.	.
COc1ccc(S(=O)(=O)N(C)CC(=O)N2CCC(C(N)=O)CC2)cc1Cl	21013	.	.	.	?
CC1CC(C)CN(C(=O)Cn2c(=O)n(CCCCC(=O)NC3CCCC3)c(=O)c3ccccc32)C1 (centres undefined)	.	.	37	.	.
O=C(NCCCNC(=O)c1ccc(Cl)cc1Cl)c1ccccn1	.	.	.	.	.
CN(C(=O)Nc1ccccc1)C1CCCCC1	.	.	.	.	.
COc1ccc(S(=O)(=O)NCc2ccc(C(=O)O)cc2)cc1	20146	.	.	.	.
CC(=O)Nc1cccc(C(=O)OC(C(=O)c2ccc(C)c(C)c2)c2ccccc2)c1 (centres undefined)	19826	.	.	.	.
CCN1CCN(C(c2cc3cc4c(cc3[nH]c2=O)OCO4)c2nnnn2C(C)(C)CC)CC1 (centres undefined)	20945	.	.	.	.
Cc1cc2ccccc2n1CCNC(=O)c1cccs1	.	.	.	.	78.7
COc1ncccc1C(=O)NCC(CC(=O)O)c1ccccc1 (centres undefined)	16335	.	.	.	.
CC(=O)N1CCN(c2ccc(S(=O)(=O)N3CCCCC3)cn2)CC1	18018	.	.	.	.
CC1CCN(CCCn2c(=S)[nH]c3ccc(N4CCOCC4)cc3c2=O)CC1	22801	.	.	.	.
CCn1ncc(C2=NOC(C(=O)NCCc3ccccc3)C2)c1C (centres undefined)	.	.	.	.	.
CCOC(=O)SC1=N/C(=C\c2ccc(N(C)C)cc2)C(=O)S1	19076	.	.	.	.
COc1cc(C(=S)N2CCCC2)cc(OC)c1O	20756	.	.	.	.
COc1ccc(/C=C/c2cc(=O)c3cc(Cl)ccc3o2)cc1	.	.	.	54.2	.
CCCn1nc(NC(=O)CC(C)C)c2cc3ccccc3nc21	22379	.	.	.	.
CC(C)(C)c1ccccc1NC(=O)c1cccnc1	16565	.	.	.	?
SMILES	Bead autofluor	Anthrax LF inh2	BoNT F protease	MazF activator	BoNT A protease
CCOC(=O)N1CCC2(CC1)NC(=O)c1ccccc1N2	.	.	.	.	.
CCN(CCO)c1cc(Cl)nc(SC)n1	24730	.	.	.	.
Cc1cc(C(N)=O)c2ccccc2n1	.	.	.	.	.
O=C(Nc1ccccc1-c1nnc(SCc2ccc(Cl)cc2)o1)c1ccccc1	22262	.	.	.	.
CC(=NC1CC1)C1=C(O)c2ccccc2C1=O	22929	.	.	.	?
Cc1cc(Cl)c(S(=O)(=O)Nc2ccc3c(c2)OCCO3)cc1OCC(=O)NC1CCCCC1	19863	.	.	.	?
CC(C)[C@H](NC(=O)c1c(F)cccc1F)C(=O)N1CCN(c2ccc(F)cc2)CC1	.	.	.	.	.
COc1ccc(C(=O)Nc2cccc(C(C)=O)c2)cc1OC	.	.	.	.	.
COc1ccc(CN2C[C@@H](CO)O[C@@H](n3cnc4c(NCc5ccc(F)cc5)ncnc43)C2)cc1	.	.	.	/	.
Cc1cc(Nc2ccccc2C(=O)O)n2ncnc2n1	.	.	.	.	.
Cc1cc(=O)n2ccccc2c1C#N	22057	.	.	.	?
CCN(CC)C(=O)[C@H]1CC(CC(=O)NC(C)(C)C)C(=O)N2CCc3c([nH]c4ccccc34)[C@]12C (some centres undefined)	.	.	.	.	.
CN1CCN(C(=O)c2ccc3ccccc3c2)CC1	23924	.	.	.	.
COc1ccc(CC(=O)NC(C)c2nnc(SCC(=O)c3ccc(Br)cc3)n2C)cc1 (centres undefined)	.	.	.	.	.
O=C(O)c1cc(C(=O)O)c(-c2ccccc2)c(C(=O)O)c1	22323	.	.	.	.
CCCCCCCCN1C(=O)[C@H](CC(=O)N2CCSCC2)C[C@@]2(C(=O)OC)CCCCC=C12	.	.	.	/	.
COCCCn1c(N)c(C(=O)OCCOC)c2nc3ccccc3nc21	.	.	.	.	.

From PubChem BioAssay
